TrxR1 substrate – is turned over as a substrate by rat TrxR1; purified TrxR1 substrate turnover, NADPH consumption readout; O89049; Potency, µM (top dose mostly 114 µM); actives 0.01% (n = 390,000); further: nearly all actives have a fitted effect of over 50% in size
Target sequence (O89049 whole entry, looked up): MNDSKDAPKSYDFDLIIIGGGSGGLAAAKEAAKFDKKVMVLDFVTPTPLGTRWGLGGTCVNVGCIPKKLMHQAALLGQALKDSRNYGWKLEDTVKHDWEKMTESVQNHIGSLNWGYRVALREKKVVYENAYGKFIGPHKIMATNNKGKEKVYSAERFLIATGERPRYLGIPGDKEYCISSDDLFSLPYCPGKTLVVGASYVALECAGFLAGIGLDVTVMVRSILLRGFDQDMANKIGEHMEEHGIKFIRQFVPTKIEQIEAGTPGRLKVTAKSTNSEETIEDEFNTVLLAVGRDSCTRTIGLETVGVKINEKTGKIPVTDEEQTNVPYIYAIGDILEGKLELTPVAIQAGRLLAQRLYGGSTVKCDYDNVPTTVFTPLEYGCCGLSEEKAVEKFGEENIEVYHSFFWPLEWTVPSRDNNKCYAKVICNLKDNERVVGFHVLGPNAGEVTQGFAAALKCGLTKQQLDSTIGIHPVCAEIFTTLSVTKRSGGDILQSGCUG
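Rat TrxR1, dispensed at 90 nM, was prereduced with 400 uM NADPH (final) for 5 min at ~22 deg C, then incubated with compound 15 min before 400 uM selenite. A first-read NADPH fluorescence drop versus no-compound background flagged substrates.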
TrxR1 inh – inhibitors of rat thioredoxin reductase 1. recombinant rTrxR1, NADPH fluorescence consumption, selenite substrate. AID 588453. Potency, µM (highest dose often 114 µM), actives largely listed as inhibitors. O89049. actives 1% (n = 390,000); further: nearly all actives have a fitted effect of over 65% in size
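Rat TrxR1 (90 nM in the dispensed reagent) was pre-reduced with 400 uM NADPH for 5 min at room temperature, then incubated with compound for 15 min. After 400 uM selenite was added, NADPH fluorescence (Ex 340/Em 450 nm) was followed for 8 min.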
Eya2 inh – Eya2 (human) phosphatase inhibition | Potency, µM (series often up to 76.9 µM), hits mostly inhibitors | actives 0.006% (n = 330,000) | O00167 | recombinant Eya2, OMFP fluorescence dephosphorylation (OMFP is methylfluorescein phosphate)
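Eya2 protein (added as 0.2 uM solution) was preincubated with compound for 10 min at ambient temperature in 50 mM HEPES pH 7.5, 50 mM NaCl, 5 uM MgCl2, 0.05% BSA, 1 mM DTT. OMFP (added at 50 uM) then reacted 10 min; fluorescence read at 485/525 nm.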
IDH1 R132H inh – inhibitors of human mutant IDH1 R132H; O75874; IDH1-R132H enzyme, NADPH consumption, diaphorase/resazurin fluorescence; Potency, µM (top dose mostly 76.6 µM), hits mostly inhibitors; actives 0.093% (n = 390,000); AID 602179; further: nearly all actives have a fitted effect of over 65% in size
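IDH1-R132H (0.5 ug/mL) preincubated 30 min with compound, then NADPH (0.016 mM) and alpha-KG (2 mM) added; 80 min at RT, pH 7.5. Remaining NADPH coupled via diaphorase/resazurin to fluorescence (540/590 nm); concentration-response curves normalized to no-enzyme control.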
RGS4 inh – human RGS4 inhibition. AID 504845. P49798. Transcreener GDP fluorescence polarization, RGS4-accelerated GTP hydrolysis. Potency, µM (doses to about 114 µM), actives largely listed as inhibitors. actives 0.039% (n = 390,000); further: nearly all actives have a fitted effect of over 75% in size
Target sequence (P49798 whole entry, looked up): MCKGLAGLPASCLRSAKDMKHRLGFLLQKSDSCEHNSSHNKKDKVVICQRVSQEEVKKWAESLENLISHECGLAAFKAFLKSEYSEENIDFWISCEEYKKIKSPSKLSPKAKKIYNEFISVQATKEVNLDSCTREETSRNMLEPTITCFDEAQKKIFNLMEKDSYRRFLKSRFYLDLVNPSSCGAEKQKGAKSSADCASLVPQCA
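MLSMR compounds (23 nl, pin-transferred) preincubated 10 min at room temperature with a 500nM (2x) first reagent, then RGS4 at 900nM (2x) plus Transcreener GDP mix added; fluorescence polarization (620/688 nm) read before and after 90 min at 30 °C.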
Of the large screens only hits and unclear results are named; the others gave an inactive call; ! = not active in a repeat. Most compounds without a hit are left out; they make up all but 1.1% or so of the library. The call rests on the fitted dose curve; in most records, active means well fitted curve in the direction sought with a large enough effect; inconclusive means small, poorly fitted or top-dose-only effect, or another doubt; inactive means no such curve, though single readings can be large; an effect the other way counts as inactive or inconclusive.

O=C1O/C(=C/Br)CCC1c1cccc2ccccc12 (stereo unspecified)	RGS4 inh 9.5µM (no result: IDH1 R132H inh)
CC(C)CCSc1cc(NCCO)c([N+](=O)[O-])c2nonc12	TrxR1 inh 3.55µM
O=[N+]([O-])c1cccc(-c2noc(-c3ccco3)n2)c1	none
Cc1ccc(-n2nnnc2Sc2ccc(S(=O)(=O)NCCN(C)C)cc2[N+](=O)[O-])cc1	TrxR1 inh inconclusive
CCNC(=O)c1c(NC(=O)c2nc(SCC)ncc2Cl)sc2c1CCCC2	none (no result: Eya2 inh, IDH1 R132H inh, RGS4 inh)
COc1ccc(Cn2c(C3CC3)nc3ccc(NC(C)=O)cc3c2=O)cc1	none
C/C(=N/NS(=O)(=O)c1ccc(C(C)C)cc1)c1ccncc1	none
O=C(NC1CCCCC1)c1nn2c(C(F)(F)F)cc(-c3ccco3)nc2c1Br	none
CC(=O)c1cccc(OCc2cc(C(=O)N(C)Cc3ccc(C)o3)no2)c1	TrxR1 inh 3.5µM, RGS4 inh inconclusive
CC(=C\C(=O)O)/C(=C/c1ccco1)C(=O)O	TrxR1 inh inconclusive
Cc1c(C(=O)O)oc2ccc(S(=O)(=O)NCc3ccc(F)cc3)cc12	none
CC(C)Cc1ccc(C(C)/C=C2/CCC(CN3CCCCC3)C2=O)cc1 (stereo unspecified)	TrxR1 inh 3.5µM, RGS4 inh inconclusive (no result: Eya2 inh)
Cc1ccc(-c2nc3ccc(Cl)cn3c2Nc2ccccc2)o1	TrxR1 inh inconclusive (no result: Eya2 inh, IDH1 R132H inh)
Nc1ncnc(Sc2ccccc2)c1[N+](=O)[O-]	none
CC(=O)OCCN(C)c1cc(SC(C)C)c2nonc2c1[N+](=O)[O-]	TrxR1 inh 3.2µM
O=C(Nc1ccc([N+](=O)[O-])cc1Br)c1cccnc1	none
CCC(C(=O)NC1C(=O)N2C(C(=O)O)=C(CSc3nnc(C)s3)CSC12)c1ccccc1 (stereo unspecified)	TrxR1 inh inconclusive, RGS4 inh inconclusive
COc1ccc(C(CNC(=O)COc2ccccc2C)N2CCOCC2)cc1 (stereo unspecified)	none
C=CCC[C@H](Cc1ccc(F)cc1)C(=O)OC[C@@H]1CCCN1C(=O)[C@@H](CC=C)CC(=O)NCCO	none
COc1ccc(C)cc1NC(=O)c1c([N+](=O)[O-])cnn1C	none
CC(=O)n1cc(N(C(=O)CCl)c2ccc(C)cc2)c2ccccc21	TrxR1 inh 2µM
COc1ccc(/C=N\NC(=O)c2ccc(-c3ccccc3)cc2)cc1COC(C)=O	none
CC1CCC(NC(=O)COC(=O)c2ccc3ncsc3c2)CC1 (stereo unspecified)	none
CCOc1ccc(N2C(=O)CC(N3CCN(c4ccc([N+](=O)[O-])cc4)CC3)C2=O)cc1 (stereo unspecified)	TrxR1 inh 25.1µM
COC(CN(C(=O)CCl)C(C(=O)NC1CCCCC1)c1ccccc1C)OC (stereo unspecified)	TrxR1 inh 40µM
Cc1cc(Nc2ccc(C(=O)O)cc2)n2nc(C)nc2n1	none
Cc1ccc(N2C(=O)C3C4C=CC(CNC(=S)N5CCN(c6cccc(C)c6)C(C)C5)(O4)C3C2=O)cc1 (stereo unspecified)	TrxR1 inh 15.8µM, RGS4 inh inconclusive
Cc1cc(C(=O)NCCc2ccc(Cl)cc2)c2c(C)nn(-c3ccccc3)c2n1	none (no result: Eya2 inh)
C=C1CC(COc2cc(=O)oc3ccccc23)(c2ccccc2)OC1=O (stereo unspecified)	TrxR1 inh 32µM, RGS4 inh inconclusive (no result: Eya2 inh)
O=C(COc1ccc(Cl)cc1Cl)Nc1ccc(S(=O)(=O)NC2=NCCCCC2)cc1	none
O=C(NC1=C(NC2CCS(=O)(=O)C2)C(=O)c2ccccc2C1=O)c1ccccc1 (stereo unspecified)	TrxR1 substrate 31.6µM, TrxR1 inh 50.1µM
C=C1CC[C@H](O)C/C1=C/C=C1\CCC[C@]2(C)[C@@H]([C@H](C)/C=C/[C@H](C)C(C)C)CC[C@@H]12	Eya2 inh inconclusive
Cc1cc(Cl)ccc1OCC(=O)N(Cc1ccco1)c1c(N)n(Cc2ccccc2)c(=O)[nH]c1=O	TrxR1 inh 50µM (no result: Eya2 inh)
COc1ccc(C(C(=O)NC2CCCCC2)N(C(=O)CCl)c2ccc(Cl)cc2)cc1 (stereo unspecified)	TrxR1 inh inconclusive
Cc1cc[n+]2c3c(cccc13)CCC2	RGS4 inh inconclusive
CC(=O)N/C(=C/c1ccccc1)c1sc2ccccc2[n+]1CCCCI	TrxR1 inh 44.7µM (no result: Eya2 inh, IDH1 R132H inh, RGS4 inh)
N#C/C(=C\c1ccc(N2CCOCC2)o1)C(=O)NCC1CCCO1 (stereo unspecified)	TrxR1 inh inconclusive
O=C1CNC(=O)/C1=C/c1ccc(O)cc1	TrxR1 substrate inconclusive, TrxR1 inh 20µM
CCOc1ccc(NC(=O)c2ccc(NCC(=O)N3CCCCCC3)cc2)cc1	none
CCc1ccc2[nH]c(=O)c(C3C(C#N)=C(N)Oc4c3ccc3cccnc43)cc2c1 (stereo unspecified)	TrxR1 inh 45µM
CCC(C)NC(=O)CS(=O)Cc1nc(-c2cccc(OC)c2)oc1C (stereo unspecified)	TrxR1 inh 25µM
CNCC(O)COc1cccc(OC)c1 (stereo unspecified)	none
CCOC(=O)c1sc(=S)n(-c2ccc(OC)cc2)c1C	Eya2 inh inconclusive
CC(C)N1C(=O)CC(Nc2cccc3cccc(N)c23)C1=O (stereo unspecified)	none
COc1ccc(N2C(=O)[C@@H]3C(c4cccnc4)=NO[C@@H]3C2=O)cc1	TrxR1 inh inconclusive
Cc1ccc2cc(C3C(C#N)=C(N)Oc4c3ccc3cccnc43)c(=O)[nH]c2c1 (stereo unspecified)	TrxR1 inh 13µM
CCNc1ccc(Br)cc(C(=O)/C=C/c2ccc(Cl)cc2Cl)c1=O	TrxR1 inh 8.91µM, RGS4 inh inconclusive
CC1(C)C(/C=C/C=C/C=C/C=C2\N(CCCCS(=O)(=O)O)c3ccc4ccccc4c3C2(C)C)=[N+](CCCCS(=O)(=O)[O-])c2ccc3ccccc3c21	TrxR1 inh 3.55µM, IDH1 R132H inh inconclusive, RGS4 inh inconclusive (no result: Eya2 inh)
C/C(=N/NS(=O)(=O)c1ccc(Cl)cc1)c1ccncc1	TrxR1 inh 25µM
C=C(C)[C@@H]1C2=CC(C(=O)OC)=C(C[C@@H](C(=C)C)[C@H]3O[C@H]3C3=C[C@H]1OC3=O)O2	TrxR1 inh 11µM (no result: Eya2 inh, IDH1 R132H inh)
Fc1ccccc1-c1ccc(-c2nc3ccc(Cl)cn3c2Nc2ccc(Cl)cc2)o1	TrxR1 inh 25µM, RGS4 inh inconclusive (no result: Eya2 inh, IDH1 R132H inh)
CCOC(=O)c1cnc2ccc(C(=O)OC)cc2c1NCCCN1CCOCC1	none
O=C1/C(=C/N(C(=O)c2ccco2)c2ccc(Cl)cc2)Sc2ccccc21	TrxR1 inh 40µM
Cc1nnc(SCC2=C(C(=O)O)N3C(=O)C(NC(=O)COc4ccccc4)C3SC2)s1 (stereo unspecified)	TrxR1 inh 7.9µM, RGS4 inh inconclusive
Nc1c(N2CCCC2)cc(Cl)c2nonc12	TrxR1 inh 25µM
CC(C)Cc1ccc(C(C)CC2=CCC(CN(C)C)C2=O)cc1 (stereo unspecified)	TrxR1 inh 45µM, IDH1 R132H inh inconclusive, RGS4 inh inconclusive (no result: Eya2 inh)
c1ccc(Oc2ncnc3oc(-c4ccccc4)cc23)cc1	none
O=C1CNC(=O)/C1=C\c1ccc(O)cc1	TrxR1 substrate inconclusive, TrxR1 inh 20µM
COc1ccccc1C(=O)NNC1=C(C(=O)C(F)(F)F)CCC1	TrxR1 inh 45µM
